Source: PubChem BioAssay (The Scripps Research Institute Molecular Screening Center)
MITF primary – MITF inhibitors, primary screen, biochemical, AlphaScreen, human. AlphaScreen MITF homodimerization, bead proximity signal. Microphthalmia-associated transcription factor (Homo sapiens), O75030. hit rate 0.91% among 650,000. inhibition, % at 2.6 µM; in the data active = inhibition above about 50%;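 note: 0% = vehicle wells with protein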
Target sequence (O75030 whole entry, looked up): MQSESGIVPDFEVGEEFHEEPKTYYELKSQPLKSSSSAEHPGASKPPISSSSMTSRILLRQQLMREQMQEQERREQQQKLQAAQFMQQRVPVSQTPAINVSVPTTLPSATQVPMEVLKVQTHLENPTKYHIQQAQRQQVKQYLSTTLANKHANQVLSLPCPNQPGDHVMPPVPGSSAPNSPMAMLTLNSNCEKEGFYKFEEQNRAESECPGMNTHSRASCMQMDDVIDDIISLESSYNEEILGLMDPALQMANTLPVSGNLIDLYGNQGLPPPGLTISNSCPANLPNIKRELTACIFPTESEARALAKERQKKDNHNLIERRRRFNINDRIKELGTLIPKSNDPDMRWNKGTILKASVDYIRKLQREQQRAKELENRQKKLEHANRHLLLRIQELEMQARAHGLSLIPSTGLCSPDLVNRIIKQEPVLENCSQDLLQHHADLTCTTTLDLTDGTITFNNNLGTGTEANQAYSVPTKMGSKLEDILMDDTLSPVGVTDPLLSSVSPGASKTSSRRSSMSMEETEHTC
FBW7 activator – FBW7 E3 ligase activators, primary screen, biochemical, AlphaScreen, human; normalized activity (activation), % at 26.1 µM; AlphaScreen FBW7–phospho-cyclin E peptide binding, activator screen; AID 1259310, 2017; hit rate 0.13% among 650,000; in the data active = normalized activity above about 1.9%;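 note: purified mutant Fbw7 with reduced substrate affinity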
TEAD-YAP block – TEAD-YAP interaction inhibition, primary screen, TEAD-YAP interaction inhibitor project, luminescence, HEK-TIYL cells; TEAD-Gal4/YAP UAS-luciferase luminescence; inhibition, % at 9.12 µM; hit rate 1.4% among 640,000; in the data active = inhibition above about 32%;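 note: 0% = median of test compound wells and 100% = reference inhibitor wells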
GPR151 activ – activators of human GPR151, primary screen, cell-based, PathHunter beta-arrestin, luminescence; PathHunter beta-arrestin GPR151 cells; activation, % at 11.2 µM; hit rate 1% among 650,000; AID 1508602, 2020; in the data active = activation above about 4.9%;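 note: 0% = median of compound wells and 100% = cells with positive control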
MITF inh conf – MITF inhibitors, retest of hits, confirmation, biochemical, AlphaScreen, triplicate | shares compounds with MITF primary | AlphaScreen MITF homodimerization, biotin/His-MITF beads | inhibition, % at 2.6 µM | hit rate 16% among 4,700;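 active = inhibition above a cutoff derived from the DMSO control wells, cut at about 28% in these data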;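 note: 0% = MITF dimer wells with DMSO only; inhibitors lower the bead chemiluminescence by keeping MITF from dimerizing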
AlphaScreen DR – AlphaScreen optical interference compounds, dose response, counter-screen, biochemical, HTS; IC50, µM; AlphaScreen optical interference counterscreen, cell-free; shares compounds with MITF primary; AID 1259373, 2018; hit rate 6% among 480; call rule not given here
AlphaScreen intf2 – AlphaScreen optical interference compounds, counter-screen for MITF inhibitor project, biochemical, triplicate; shares compounds with MITF primary; inhibition, % at 2.6 µM; hit rate 7.6% among 4,700; LysRS AlphaScreen counterscreen, signal interference; AID 1259376, 2018;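 active = inhibition above a cutoff derived from the DMSO control wells, cut at about 30% in these data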
* marks the source's active call; other numbers are inactive results. This is a sample that favours compounds with a hit; in the whole collection about 3.5% have one here.

For COCCCNC(=O)/C(C#N)=C/c1c(Oc2cccc(C)c2)nc2c(C)cccn2c1=O the results were MITF primary -4.2, FBW7 activator 0.0, TEAD-YAP block 13.0 and GPR151 activ 0.1.
O=[N+]([O-])c1ccc(CN2CCN(c3ccccc3F)CC2)s1 was read as MITF primary 53.0*, FBW7 activator -0.1, TEAD-YAP block -7.1, GPR151 activ 0.9, MITF inh conf 5.8 and AlphaScreen intf2 9.9.
O=C(CNCCCN1CCOCC1)Nc1ccc(N2CCCC2)cc1 was read as MITF primary 54.3*, FBW7 activator 0.1, TEAD-YAP block -4.5, GPR151 activ 0.0, MITF inh conf 3.8 and AlphaScreen intf2 18.8.
`COc1ccccc1/C=C/CN1CCN(CCOCCO)CC1` gave MITF primary 53.6*, FBW7 activator 0.2, TEAD-YAP block 17.6, GPR151 activ 1.0, MITF inh conf -1.6 and AlphaScreen intf2 -3.8.
For O=C(CN1CCN(C/C=C/c2ccccc2)CC1)N1CCCc2ccccc21 the results were MITF primary 85.3*, FBW7 activator -0.3, TEAD-YAP block 8.7, GPR151 activ -0.1, MITF inh conf 5.5 and AlphaScreen intf2 10.3.
For CN(C)c1ccc(C(=O)OCc2ccccc2F)cc1 the results were MITF primary -6.0, FBW7 activator 0.0, TEAD-YAP block -31.9 and GPR151 activ 0.1.
Screening COc1ccccc1C1(NC(=O)CCCCC2SCC3NC(=O)NC32)CCCC1 (configuration not stated) returned MITF primary 105.4*, FBW7 activator -0.6, TEAD-YAP block -3.8, GPR151 activ 2.9, MITF inh conf 66.2*, AlphaScreen DR 4.88* and AlphaScreen intf2 8.8.
Screening Cc1cc(Br)ccc1OCCCCN1CCNCC1 returned MITF primary 65.6*, FBW7 activator -0.3, TEAD-YAP block 0.3, GPR151 activ 0.0, MITF inh conf 5.6 and AlphaScreen intf2 4.4.
`Cc1cc(CSC(=N)N)c(O)c(C)n1` gave MITF primary 64.7*, FBW7 activator -0.8, TEAD-YAP block -4.9, GPR151 activ -1.4, MITF inh conf 82.3*, AlphaScreen DR >6.48 and AlphaScreen intf2 14.0.
`CNCCCOc1ccc(C(C)(C)c2ccccc2)cc1` gave MITF primary 47.4, FBW7 activator -0.1, TEAD-YAP block -4.5 and GPR151 activ 0.2.
`O=c1oc2ccccc2cc1-c1nc(-c2ccccc2)cs1` gave MITF primary 2.2, FBW7 activator 0.6, TEAD-YAP block -4.9 and GPR151 activ 1.8.
Screening COc1ccc(OC)c(NC(=O)c2cc3ccc(O)cc3oc2=Nc2ccc(C(=O)O)cc2)c1 returned MITF primary 55.4*, FBW7 activator -0.4, TEAD-YAP block 6.1, GPR151 activ 0.4, MITF inh conf 79.1*, AlphaScreen DR >5.54 and AlphaScreen intf2 -15.3.
CSc1ccc(C(Nc2ccccn2)c2ccc3ccc(C)nc3c2O)cc1 (configuration not stated) was read as MITF primary 1.2, FBW7 activator -0.2, TEAD-YAP block 21.1 and GPR151 activ 0.1.
CCC(C)NC(=O)CCNC(=O)c1cn(-c2cccc(OC)c2)c(=O)c2ccccc12 (configuration not stated) was read as MITF primary -2.0, FBW7 activator 0.0, TEAD-YAP block 6.2 and GPR151 activ 2.0.
`CCOC(=O)c1ccc(NC(=O)CN2CCN(CC(=O)c3ccco3)CC2)cc1` gave MITF primary 78.5*, FBW7 activator -0.1, TEAD-YAP block 1.8, GPR151 activ 0.0, MITF inh conf 4.9 and AlphaScreen intf2 19.6.
`COc1ccc(NC(=O)c2ccc(NC(=O)c3ccc(NC(=O)c4cccc(C)c4)cc3)cc2)cc1` gave MITF primary -1.6, FBW7 activator -0.1, TEAD-YAP block 1.6 and GPR151 activ 1.7.
`COc1cc(OC)c(CN2CCN(Cc3ccc4c(c3)OCO4)CC2)cc1Br` gave MITF primary 39.3, FBW7 activator 0.0, TEAD-YAP block -4.8 and GPR151 activ 3.5.
`COc1cc(OC)nc(Oc2ccccc2/C=N/Nc2ccccn2)n1` gave MITF primary -1.1, FBW7 activator -0.1, TEAD-YAP block 13.5 and GPR151 activ -0.6.
For O=C(CN(Cc1ccc(Cl)cc1)S(=O)(=O)c1ccc(Cl)cc1)N1CCCC1 the results were MITF primary 6.7, FBW7 activator 1.1, TEAD-YAP block 6.2 and GPR151 activ 2.7.
For CCC(C)n1c(SCc2c(F)cccc2Cl)nc2ccsc2c1=O (configuration not stated) the results were MITF primary 17.4, FBW7 activator 0.2, TEAD-YAP block -1.7 and GPR151 activ 1.2.
For Cc1nc(C)n(-c2ccc(Nc3cc(-n4cc(N(c5cccnc5)c5cccnc5)cn4)ccn3)cc2)n1 the results were MITF primary 50.8*, FBW7 activator 0.6, TEAD-YAP block -1.3, GPR151 activ -1.4, MITF inh conf 52.2*, AlphaScreen DR >6.48 and AlphaScreen intf2 0.3.
Screening CCOC(=O)c1cc([N+](=O)[O-])[nH]n1 returned MITF primary 10.9, FBW7 activator -0.1, TEAD-YAP block 6.8 and GPR151 activ -0.3.
CCCCC(=O)Nc1ccccc1-c1nc2cc(C)c(C)cc2[nH]c1=O was read as MITF primary -4.4, FBW7 activator -0.1, TEAD-YAP block -28.0 and GPR151 activ -2.3.
`O=S(=O)(NCc1cccnc1)c1ccc(Cl)cc1` gave MITF primary -7.1, FBW7 activator -0.1, TEAD-YAP block -3.2 and GPR151 activ -0.8.
Screening OCCNc1ncnc2scc(-c3ccccc3)c12 returned MITF primary 19.9, FBW7 activator 1.1, TEAD-YAP block 18.6 and GPR151 activ -0.2.
Screening CC(C)(C)CC(C)(C)NC(=O)c1cccc([N+](=O)[O-])c1 returned MITF primary 70.2*, FBW7 activator 0.8, TEAD-YAP block 1.6, GPR151 activ -1.8, MITF inh conf 1.9 and AlphaScreen intf2 10.0.
For CCSc1nc(-c2ccccc2)ccc1C#N the results were MITF primary -4.9, FBW7 activator 0.4, TEAD-YAP block -7.5 and GPR151 activ -0.2.
For CCCCOc1ccc(C(=O)Nc2sc3c(c2C(=O)OCC)CCC3)cc1 the results were MITF primary -7.4, FBW7 activator 0.0, TEAD-YAP block -5.9 and GPR151 activ 0.2.
For CCOC(=O)C1CCCN(c2ncnc3scc(-c4ccccc4)c23)C1 (configuration not stated) the results were MITF primary 4.1, FBW7 activator -0.1, TEAD-YAP block -18.9 and GPR151 activ 1.3.
